# Screening data (PubChem BioAssay)
# RORgamma inh – inhibitors of mouse ROR gamma transcriptional activity. P51450. Drosophila S2 Gal4-RORgamma UAS-luciferase reporter, 20 h. Potency, µM (series often up to 53.6 µM), inactives show at the top dose activity change, negative = inhibition, most hits filed as inhibitors. 310,000 tested, 5.4% active. AID 2551; also: nearly all actives have a fitted effect of over 60% in size
# Target sequence (P51450 whole entry, looked up, the tested form may be a part): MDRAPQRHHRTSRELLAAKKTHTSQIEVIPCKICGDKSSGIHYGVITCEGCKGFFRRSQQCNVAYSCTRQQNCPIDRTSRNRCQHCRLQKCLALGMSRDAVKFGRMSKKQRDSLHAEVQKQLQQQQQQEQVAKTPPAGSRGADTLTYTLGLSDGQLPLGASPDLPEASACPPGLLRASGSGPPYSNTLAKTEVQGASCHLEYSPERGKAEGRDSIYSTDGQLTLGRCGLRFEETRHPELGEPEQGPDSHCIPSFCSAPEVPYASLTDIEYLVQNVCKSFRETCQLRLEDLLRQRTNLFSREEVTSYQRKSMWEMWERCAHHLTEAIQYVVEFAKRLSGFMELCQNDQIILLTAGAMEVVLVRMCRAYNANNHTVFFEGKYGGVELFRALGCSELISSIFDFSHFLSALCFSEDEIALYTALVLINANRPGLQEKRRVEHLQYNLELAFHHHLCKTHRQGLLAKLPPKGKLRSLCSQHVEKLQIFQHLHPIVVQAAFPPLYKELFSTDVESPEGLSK
#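 Luminescence from a UAS-regulated Photinus luciferase reporter in stably transfected Drosophila Schneider cells is measured; decreased signal marks ROR gamma inhibition. Fusion expression is induced by 700 uM copper sulfate for 20 hr.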
# ALOX12 inh – ALOX12 (human) lipoxygenase inhibition. P18054. purified 12hLO, xylenol orange hydroperoxide absorbance. Potency, µM (doses to about 108 µM), for inactives: at the highest dose activity change, negative = inhibition, most hits filed as inhibitors. 580,000 tested, 1.1% active. AID 1671190
#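 Purified human 12hLO (150 nM final) in 25 mM Hepes, 0.01% Triton X-100, pH 7.0 was preincubated 15 min at room temperature with compound. Then 40 uM arachidonic acid was added, 30 min. Hydroperoxide was read by Fe-XO absorbance ratio 573/405 nm.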
# ELG1 repair inh – blocks ELG1-dependent DNA repair in HEK293T cells | HEK293T ELG1-luciferase reporter, luminescence, 16 h; DNA damage induced by 5-fluorouridine | Potency, µM (series often up to 46.1 µM), for the others: top-dose activity change, negative = inhibition, usual class: inhibitors | 330,000 tested, 2.3% active; also: nearly all actives have a fitted effect of over 55% in size
#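 DMSO vehicle served as the neutral condition. Each well held 2,000 cells given 5-fluorouridine plus compound; after 16 hr at 37 °C/5% CO2, ONE-Glo was added and luciferase measured 30 min later.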
# DT40 TDP1 CPT – growth inhibition of DT40 Tdp1-/-;hTDP1 cells with camptothecin (screen for TDP1 inhibitors); chicken DT40 Tdp1-/-;hTDP1 cells + 20 nM CPT, ATP luminescence, 48 h; Potency, µM (doses to about 46.2 µM), inactives show at the highest dose activity change, negative = growth inhibition, actives largely listed as inhibitors; 420,000 tested, 12% active; AID 686979; also: nearly all actives have a fitted effect of over 55% in size
#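 Cell growth measured by CellTiter-Glo luminescence after a minimum 48 h, 37 C compound exposure with 20 nM CPT in Tdp1-knockout DT40 cells stably expressing hTDP1, seeded 400/well; qHTS titration format.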
# TDP1 cell noCPT – qHTS for Inhibitors of human tyrosyl-DNA phosphodiesterase 1 (TDP1): qHTS in cells in absence of CPT | AID 686978, 2013 | Potency, µM (series often up to 46.2 µM), inactives show at the top dose activity change, negative = growth inhibition, most hits filed as inhibitors | 420,000 tested, 15% active | DT40 Tdp1-/- hTDP1 cells, no CPT, ATP luminescence, 48 h; also: nearly all actives have a fitted effect of over 55% in size
#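 No-CPT arm: Tdp1-/-;hTDP1 DT40 cells (400/well) plus compounds, incubated ≥48 hr at 37 °C. Readout CellTiter-Glo luminescence.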
# Gal4-VP16 FLuc – Gal4-VP16 reporter inhibition counter-screen. Drosophila S2 Gal4-VP16 UAS-luciferase, luminescence, 20 h. Potency, µM (top dose mostly 53.6 µM), for the others: top-dose activity, negative = inhibition, usual class: inhibitors. 310,000 tested, 3.5% active;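 also: Gal4-VP16 expression switched on by copper sulfate through the metallothionein promoter; nearly all actives have a fitted effect of over 50% in size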
# Active calls of the source: *; ? = inconclusive; nt = not tested or not shown; [ ] = remark or other dose. Only some compounds are listed: those with a hit (about 15% of all), similar ones and a draw of the others. Calls follow the shape of the dose curve; as a rule, active = well fitted curve in the direction sought with a large enough effect; inconclusive = small, poorly fitted or top-dose-only effect, or another doubt; inactive = no such curve, though single readings can be large; an effect the other way counts as inactive or inconclusive. % is scaled to controls: 0 for no effect and ±100 for the full control effect; potency is read from the fitted curve at half-maximal effect.
SMILES,RORgamma inh,ALOX12 inh,ELG1 repair inh,DT40 TDP1 CPT,TDP1 cell noCPT,Gal4-VP16 FLuc
CC(C)N1CCc2c(sc(NC(=O)c3ccc([N+](=O)[O-])o3)c2C(N)=O)C1,7.1µM*,-16%,?,nt,nt,?
CO[C@H]1C=CO[C@]2(C)Oc3c(C)c(O)c4c(O)c(c5c(c4c3C2=O)NC2(CCN(CC(C)C)CC2)N=5)=NC(=O)C(C)=CC=C[C@@H](C)[C@@H](O)[C@@H](C)[C@@H](O)[C@@H](C)[C@@H](OC(C)=O)[C@@H]1C,1%[16.9 µM],nt,nt,nt,nt,2%[17 µM]
CC(=O)OCC1(C)CN(c2ccccc2)N(C(=O)c2ccc(C(C)(C)C)cc2)C1=O (configuration not stated),22%,-18%,-15%,?,?,22%
Cc1noc(-c2nc(-c3ccc(N(C)C)cc3)no2)n1,nt,-6%,nt,nt,nt,nt
Cc1ccc(OCc2cc(C(=O)N3CCCC(C)C3)no2)cn1 (configuration not stated),nt,-17%,nt,16µM*,21µM*,nt
COc1ccc(-c2nnc(SCC(=O)c3cc(C)n(Cc4cccs4)c3C)o2)cc1,-4%,-2%,3%,-10%,-19%,-3%
CN(c1cc(Cl)c2c(c1)OCO2)c1cc2c(c3c1ccn3C)C1CCC2C1 (configuration not stated),nt,?,nt,?,21µM*,nt
COc1ccc(C2(C(=O)Nc3ccc(OC)cc3OC)CCCC2)cc1,15%,7%,?,13µM*,23µM*,4%
Cc1ccc(-c2cnc(SCC(=O)Nc3ccc(Cl)cc3)o2)cc1C,nt,-21%,nt,nt,nt,nt
O=C(N[C@@H]1CCOC[C@H]1Oc1cccc(F)c1)c1cnc2c(c1)CCC2,nt,48%,nt,nt,nt,nt
CCN(CC)CCCNC(=O)c1cn(CC)c2ccc(S(=O)(=O)N3CCc4ccccc4C3)cc2c1=O,2%,?,-2%,?,29µM*,-4%
CC(C)C(=O)N1Cc2ccccc2CC2(CCCN(Cc3ccccn3)C2)C1 (configuration not stated),nt,1%[6.33 µM],nt,nt,nt,nt
CC1=CC2=NC(=O)/C(=C/c3cccn3Cc3ccccc3)C(=N)N2O1,13µM*,13%,-9%,19%,?,?
COc1ccc(S(=O)(=O)Cc2ccc(C(=O)N3CCN(Cc4ccccc4)CC3)o2)cc1,0%,1%,-17%,5%,1%,-12%
COc1ccccc1CNC(=O)C[C@@H]1C[C@H]2c3cc(NC(=O)c4ccc5c(c4)OCO5)ccc3O[C@H]2[C@@H](CO)O1,nt,16%,nt,?,?,nt
O=C(NCCc1ccc(Cl)cc1)c1nc(-c2cccc(F)c2)n2c1CCCCC2,nt,-8%,nt,18µM*,9.2µM*,nt
Cc1ccc(-n2c(C)cc(C(=O)Cn3nc(C(=O)O)c4ccccc4c3=O)c2C)cc1,?,-19%,19%,?,?,?
CCCC(=Nc1ccccc1OC)C1=C(O)CC(c2ccccc2)CC1=O (configuration not stated),-27%,5%,3%,?,?,-5%
COc1ccc2c(c1)[C@H]1[C@H](CO2)[C@H](c2ccccc2)[C@]2(C)C(=O)N(Cc3ccc(C)cc3)CC(=O)N12,nt,nt,18µM*,15µM*,?,nt
COc1ccc(NC(=O)Cn2cnc3ccc(S(=O)(=O)N4CCC(C)CC4)cc3c2=O)cc1OC,nt,-28%,nt,26µM*,?,nt
Cc1ccc(C(=O)NC2CC2)cc1S(=O)(=O)N1CCCC1,nt,-12%,nt,nt,nt,nt
CC(C)c1ccccc1NC(=S)NC1CCN(Cc2ccccc2)CC1,14µM*,-11%,-13%,?,?,16µM*
Cc1ccc(Cn2ncc3c(NN)ncnc32)cc1,13µM*,2%,?,?,?,?
Nc1nc(Cl)cc(Sc2ccc3ccccc3c2)n1,-10%,-2%,-15%,15µM*,23µM*,16%
CC1(C)C=Cc2c(c3c(c4c(=O)c(-c5ccc(O)cc5)coc24)OC(C)(C)CC3)O1,-44%,?,?,18µM*,26µM*,-5%
SMILES,RORgamma inh,ALOX12 inh,ELG1 repair inh,DT40 TDP1 CPT,TDP1 cell noCPT,Gal4-VP16 FLuc
COc1ccc(OCCn2c(=N)n(CCO)c3ccccc32)cc1,6%,0%,14%,-18%,?,4%
Cc1cc(C)c2sc(N(CCN(C)C)C(=O)c3cc(Cl)sc3Cl)nc2c1,4%,-26%,6%,?,?,-8%
Cc1ccc(Cn2c(N)nc3ccccc32)cc1,?,52%,-8%,18µM*,9.2µM*,?
Fc1ccc(CNc2nc(-c3cccnc3)nc3ccccc23)cc1,37%,?,?,?,18µM*,-2%
Cc1ccc(C(=O)N(C)CC(=O)Nc2ccc(Cl)c(C(F)(F)F)c2)cc1S(=O)(=O)N1CCCCC1,nt,1%,?,?,23µM*,nt
COc1ccc(CN2CC(=O)N(c3cccc(Cl)c3)C2=S)cc1OC,1%,-15%,?,-77%,15µM*,0%
C[C@H](CO)N1C[C@H](C)[C@@H](CN(C)C(=O)Nc2ccc(C(F)(F)F)cc2)Oc2ccc(NS(=O)(=O)c3ccc(F)cc3)cc2C1=O,nt,?,-12%,?,23µM*,nt
CCNC(=O)NCC1Cn2cccc2CN1C (configuration not stated),nt,81%,nt,nt,nt,nt
CCn1c(SCC(=O)c2cc(OC)ccc2OC)nc2c1c(=O)n(C)c(=O)n2C,14%,nt,-16%,nt,nt,-2%
c1ccc(CN2CCC[C@H]2c2nc(-c3ccnc(N4CCOCC4)c3)no2)cc1,nt,34%[176 µM],nt,nt,nt,nt
O=S(=O)(c1ccc(Br)cc1)N1CCN(c2cc(-c3ccccc3)nc3ncnn23)CC1,2%,-14%,?,13µM*,26µM*,-3%
CCOC(=O)C1CCN(c2ncnc3cc(OC)c(OC)cc23)CC1,6%,0%,-9%,?,21µM*,-9%
O=C(NC(=S)N1CCN(C/C=C/c2ccccc2)CC1)c1ccco1,1.1µM*,-6%,-18%,?,21µM*,4µM*
CCOc1ccc(Nc2nc(-c3cc(C)ccc3C)cs2)cc1,nt,3%,nt,nt,nt,nt
Cc1nc2ccc(C(=O)N(C)Cc3ccc(C(N)=O)cc3)cc2nc1C,nt,18%,nt,nt,nt,nt
COc1cc(/C=C/C(=O)OCC(=O)NCCc2ccccc2)cc(OC)c1OC,-9%,-8%,8%,1%,-4%,4%
CCOC(=O)c1ccccc1NC(=O)CSc1nccn1C,29%,121%,1%,-9%,?,-7%
N=C(N)c1ccc(OCCCOc2ccc(C(=N)N)cc2)cc1,nt,-11%[22.9 µM],nt,6.7µM*,6.7µM*,nt
